Source: PubChem BioAssay (National Center for Advancing Translational Sciences (NCATS))
TGFb SMAD3 inh = TGF-b pathway inhibition; HepG2 CAGA-GFP TGF-b/SMAD3 reporter, GFP fluorescence, 18 h; TGF-beta stimulated, 500 pg/mL final; Potency, µM (highest dose often 46.1 µM), for inactives: top-dose activity, negative = inhibition, usual class: inhibitors; 1.2% of 410,000 active; note: % is set by controls: 0 for no effect and ±100 for the full control effect; nearly all actives have a fitted effect of over 65% in size
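HEPG2 CAGA-GFP reporter cells (1000/well, DMEM with 1% FBS) received compounds, then recombinant TGF-beta at 500 pg/mL final for 18 hours at 37 degrees C. Per-cell GFP summed per well was normalised to unstimulated and stimulated DMSO controls before curve fitting.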
Gal4-VP16 FLuc = counter-screen for ROR gamma inhibitors: Gal4-VP16 reporter; Drosophila S2 Gal4-VP16 UAS-luciferase, luminescence, 20 h; Potency, µM (titrated, usually from 53.6 µM), inactives show at the highest dose activity, negative = inhibition, actives largely listed as inhibitors; 3.5% of 310,000 active; AID 2546;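 note: Gal4-VP16 expression switched on by copper sulfate through the metallothionein promoter; % is set by controls: 0 for no effect and ±100 for the full control effect; nearly all actives have a fitted effect of over 50% in size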
RORgamma inh = inhibitors of mouse ROR gamma transcriptional activity; P51450; Drosophila S2 Gal4-RORgamma UAS-luciferase reporter, 20 h; AID 2551; Potency, µM (top dose mostly 53.6 µM), for inactives: at the top dose activity change, negative = inhibition, most hits filed as inhibitors; 5.4% of 310,000 active; note: % is set by controls: 0 for no effect and ±100 for the full control effect; nearly all actives have a fitted effect of over 60% in size
Target sequence (P51450 whole entry, looked up, the tested form may be a part): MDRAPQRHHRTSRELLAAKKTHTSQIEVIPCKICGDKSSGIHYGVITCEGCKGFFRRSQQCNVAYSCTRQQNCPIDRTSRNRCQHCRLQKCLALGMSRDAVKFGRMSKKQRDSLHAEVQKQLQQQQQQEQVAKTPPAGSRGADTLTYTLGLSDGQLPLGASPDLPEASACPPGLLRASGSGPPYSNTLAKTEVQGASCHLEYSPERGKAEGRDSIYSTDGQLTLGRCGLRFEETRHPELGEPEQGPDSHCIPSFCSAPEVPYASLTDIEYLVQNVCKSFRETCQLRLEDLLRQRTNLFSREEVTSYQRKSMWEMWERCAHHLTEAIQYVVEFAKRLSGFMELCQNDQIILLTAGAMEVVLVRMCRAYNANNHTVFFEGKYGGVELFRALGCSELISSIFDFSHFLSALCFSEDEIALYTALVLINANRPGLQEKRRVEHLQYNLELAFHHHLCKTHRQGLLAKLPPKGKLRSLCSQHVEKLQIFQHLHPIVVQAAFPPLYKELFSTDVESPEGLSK
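Stable Schneider cell line, Gal4 DNA-binding domain fused to ROR gamma, UAS-luciferase. Cmpd 1 hr RT → CuSO4 700 uM final → 20 hr RT → luciferase reagent 10 min → luminescence.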
ATXN2 expr inh = inhibitors of ATXN2 expression; HEK-293 ATXN2-luciferase reporter, luminescence, 24 h; Potency, µM (highest dose often 57 µM), without a hit: top-dose activity change, negative = inhibition, hits mostly inhibitors; 0.72% of 360,000 active; AID 1745845; note: % is set by controls: 0 for no effect and ±100 for the full control effect; nearly all actives have a fitted effect of over 55% in size
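qHTS (up to 57 uM final) was run with 24 h compound exposure of reporter cells at 37 °C. Each well was multiplexed: SteadyGlo luminescence measured ATXN2-luciferase expression after a fluorogenic Gly-Phe-AFC viability readout (25 uM final).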
HepG2 viability = kills HepG2 cells in TGF-b inhibitor counter-screen; AID 588856; HepG2 CAGA-GFP viability, ATP luminescence, 18 h; 0.76% of 410,000 active; Potency, µM (titrated, usually from 46.1 µM), for inactives: top-dose activity change, negative = cytotoxicity, most hits filed as cytotoxic
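HepG2 CAGA-GFP cells (1000/well, DMEM with 1% FBS) received compound, then TGF-beta at 500 pg/mL final, and were incubated 18 hours at 37 degrees C. Viability was read by CellTiter-Glo luminescence. Media-only wells were set as complete cell-killing and DMSO as no toxicity.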
ATXN viability = cell viability loss in ATXN counter-screen; 0.49% of 400,000 active; Potency, µM (titrated, usually from 56.7 µM), hits mostly cytotoxic; S2 cells (HEK-293 line with an ATXN2-luciferase reporter) viability, CellTiter-Fluor protease fluorescence, 24 h; AID 651635; note: nearly all actives have a fitted effect of over 40% in size
The depositor's hits bear a star; i = inactive; ? = inconclusive; . = not tested or not shown; [ ] = dose if it differs, or a comment. In the library only some 6.1% were active in any assay of this set; here they are far more common. Calls come from the whole dose curve; as a rule, active = well fitted curve in the direction sought with a large enough effect; inconclusive = small, poorly fitted or top-dose-only effect, or another doubt; inactive = no such curve, though single readings can be large; an effect the other way counts as inactive or inconclusive. Potency is the fitted concentration of half-maximal effect.

SMILES | TGFb SMAD3 inh | Gal4-VP16 FLuc | RORgamma inh | ATXN2 expr inh | HepG2 viability | ATXN viability
CC(C)C[C@H](N)c1nnc(SCc2ccc(Cl)cc2Cl)o1 | ? | . | . | -18.8% | -37.8% | i
CCc1ccc(CNC(=O)C2CCN(C(=O)N3CC(CC)Oc4ccc(C)cc43)CC2)cc1 (stereo not given) | -18.4% | . | . | . | -19.7% | .
O=C(NC(=S)NCc1ccco1)c1ccc(Br)cc1 | 3.0% | 15.8µM* | 14.1µM* | 11.0% | -9.6% | .
CC(C)(C)c1ccc(/C=N/N2C(=O)CSC2=S)cc1 | 0.5% | ? | 10µM* | 12.5% | 7.0% | i
O=C(NCCCNc1ccc([N+](=O)[O-])cc1)C(F)(F)F | ? | -0.1% | ? | 24.1% | -46.5% | i
C=CCOC(=O)N[C@@H](CCc1ccccc1)C(C(C)=O)C(C)=O | . | -7.9% | 16.3% | . | . | .
CCN(CC)C(=O)Cn1c(=O)n(CC2CCC(C(=O)NC)CC2)c(=O)c2sccc21 (stereo not given) | 24.3% | . | . | -1.3% | 9.9% | i
Cc1cccc(N2CCN(c3cc(C)nc4c(-c5ccc(Cl)cc5)c(C)nn34)CC2C)c1 (stereo not given) | -8.1% | . | . | . | -19.0% | .
COc1ccc(CNC(=O)c2cn(Cc3ccccc3F)c(=O)s2)cc1 | ? | . | . | -3.5% | -1.0% | i
Cc1ccc(/C=C2\CCCC3=C2NC(=S)NC3c2ccc(C)cc2)cc1 (stereo not given) | ? | -25.5% | -42.8% | 1.4% | -15.6% | i
O=C(O)c1cc(N/N=C/c2ccc(N3CCOCC3)cc2)ccc1Cl | -4.5% | ? | 7.08µM* | . | 3.5% | i
Cc1cc(Cl)nc(-n2nc(C)cc2C)n1 | 8.8% | 12.6µM* | 3.55µM* | -9.6% | 3.8% | i
CC(C)C[C@H](NC(=O)c1nc[nH]c1C(=O)NC(c1ccccc1)c1ccccc1)C(=O)OCc1ccccc1 | ? | 4.47µM* | 2.51µM* | -9.6% | -17.6% | ?
COc1ccc(C(=O)CSC#N)cc1OC | ? | ? | 15.8µM* | -0.4% | -41.8% | i
Cc1ccc(C)c(N2C(=O)N(C)c3ccccc3S2(=O)=O)c1 | -0.7% | . | . | -22.6% | -8.0% | i
COc1ccc(-c2nc(=S)[nH][nH]2)cc1 | -11.5% | ? | 10µM* | 3.9% | 1.7% | i
CCN(CC)c1ccc(/C=N/NC(=O)c2cccc(S(=O)(=O)N3CCOCC3)c2)c(O)c1 | ? | 11.2µM* | 2.82µM* | 1.89µM* | -4.4% | .
CCCCN1CNC(=S)N(c2ccccc2OCC)C1 | ? | 14.1µM* | 11.2µM* | -1.1% | 14.2% | i
Cc1nc(-c2ccccn2)nc(SCC(=O)c2ccc(F)cc2)c1Cl | -18.6% | ? | 3.55µM* | 0.0% | -17.3% | ?
Cc1[nH]n(-c2ccccc2)c(=O)c1C=NCc1ccncc1 | -2.7% | 7.2% | -3.9% | -1.7% | -26.5% | ?
O=C(CSc1nc2ccsc2c(=O)n1Cc1ccccc1Cl)NCc1ccc(Cl)cc1 | 25.0% | . | . | 15.3% | -11.7% | i
Cc1ccc(NC(=S)NCc2ccc3c(c2)OCO3)cc1 | -17.2% | 15.8µM* | 12.6µM* | -4.8% | -18.0% | i
COc1ccc(C(=O)c2ccc(OC)c(Br)c2)cc1Br | 0.2% | ? | 16.3% | 1.9% | 4.1% | i
O=C(Nc1ccc(O)cc1)N1CCOCC1 | 15.5% | -7.3% | 3.2% | . | 14.0% | ?
c1cc2c3c(c1)CCCN3CCC2 | -8.4% | . | . | . | 1.4% | .
SMILES | TGFb SMAD3 inh | Gal4-VP16 FLuc | RORgamma inh | ATXN2 expr inh | HepG2 viability | ATXN viability
CCOC(=O)C1Nc2ccc(C(F)(F)F)cc2C2c3ccccc3CC12 (stereo not given) | ? | . | . | 25.1µM* | -100.9% | ?
C=CCn1c(CCc2cc(C(C)(C)C)c(O)c(C(C)(C)C)c2)n[nH]c1=S | ? | 7.94µM* | 2.51µM* | ? | -3.1% | ?
CCn1c(=O)c2cc(C(=O)Nc3cccc(C(F)(F)F)c3)sc2c2ccccc21 | -14.1% | . | . | -0.8% | -6.4% | i
COc1ccccc1N1C(=S)N=C(Nc2c(C)cccc2C)C12CCCC2 | 2.7% | ? | 7.94µM* | 45.9% | 24.6% | i
CN(NC(=S)Nc1ccc(OC(F)F)cc1)C(=S)Nc1ccc(OC(F)F)cc1 | ? | 12.6µM* | -29.4% | -5.1%[11.3 µM] | 17.6% | i
Cc1ccccc1C(=O)Nc1ccc2c(c1)OCCO2 | -0.6% | ? | 8.91µM* | . | -24.6% | ?
O=C(CNC(=O)c1ccccc1)N/N=C/c1cn[nH]c1-c1ccccc1 | 5.5% | ? | -14.3% | -3.0% | 1.7% | i
C=C1C(=O)[C@]23C[C@H]1CCC2[C@@]1(C)C(C[C@@H]3O)[C@](C)(C(=O)OC)CC[C@@H]1OC(C)=O (stereo not given in full) | 1µM* | . | . | 2.51µM* | 5.62µM* | 2.82µM*
O=C(c1cc2c(s1)CCCC2)N1CCN(S(=O)(=O)c2ccccc2)CC1 | 0.0% | . | . | 4.4% | 10µM* | i
O=C(CN1C(=O)c2ccccc2C1=O)Nc1ccccc1 | ? | 11.7% | -1.8% | . | 5.9% | i
Cc1ccc(NC(=O)Cn2nnc(-c3nc(-c4ccc(Cl)cc4)no3)c2N)cc1C | ? | . | . | . | 2.7% | .
CCc1nnc(NC(=O)CSc2nc3cccnc3n2C2CCCCC2)s1 | -15.2% | ? | 10µM* | 66.7% | -23.7% | i
COc1ccc2sc3cccc(NCCN(C)C)c3c(=O)c2c1 | ? | . | . | -7.8% | 2.8% | i
Cc1ccc(NC(=O)CSc2nnc(-c3nnn(-c4ccc(F)cc4)c3C)o2)cc1Br | 0.2% | . | . | 2.4% | -10.6% | i
COc1cc(OC)c(NC(=O)N2CCc3cc(S(=O)(=O)N4CCC(C)CC4)ccc32)cc1Cl | . | . | . | . | -6.4% | .
O=C1NN=C(c2ccc(Cl)cc2)CC1c1cccc(Br)c1 (stereo not given) | 10µM* | 6.1% | 41.3% | -30.2% | -14.1% | i
CN(C(=O)Cn1cnc2onc(-c3ccc(F)cc3)c2c1=O)c1ccccc1Cl | ? | . | . | -1.7% | -32.8% | i
Cn1c(=O)c([N+](=O)[O-])c(Cl)c2ccccc21 | ? | 12.6µM* | 10µM* | ? | -64.4% | .
COC[C@H](c1ccc(C(F)(F)F)cc1)N1CCN(C2(C)CCN(C(=O)c3c(C)ncnc3C)CC2)C[C@H]1C | . | . | . | . | . | i
CC(=O)O[C@@H]1CC2C3CCc4cc(OC(=O)c5ccccc5)ccc4C3CCC2(C)[C@H]1OC(C)=O (stereo not given in full) | . | . | . | 7.9% | . | i
CCC(CO)Oc1cc(NCc2ccc(Cl)cc2)c2ncn(C(C)C)c2c1 (stereo not given) | ? | . | . | ? | -23.2% | ?
